Source: PubChem BioAssay (NCATS)
Activity calls are given as the source filed them. The call rests on the fitted dose curve; in most records, active means well fitted activation curve with a large enough effect; inconclusive means small, poorly fitted or top-dose-only effect; inactive means no such curve, though single readings can be large or run the other way.

Biological target: Cytochrome P450 3A4 (Homo sapiens) (UniProt P08684)
Assay: qHTS Assay for Activators of Cytochrome P450 3A4 (AID 885); further: nearly all actives have a fitted effect of over 65% in size
Settings: recombinant CYP3A4, Luciferin-PPXE luminescence, 60 min; series mostly up to 57.1 µM
In short: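 Using 20nM recombinant human CYP3A4 in potassium phosphate (200mM), substrate Luciferin-PPXE at 25uM, luminescent luciferin detection followed a 60-min RT NADPH reaction; data scaled to 57 uM ketoconazole.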

Chain of Cytochrome P450 3A4 (Homo sapiens) (P08684 whole entry, looked up): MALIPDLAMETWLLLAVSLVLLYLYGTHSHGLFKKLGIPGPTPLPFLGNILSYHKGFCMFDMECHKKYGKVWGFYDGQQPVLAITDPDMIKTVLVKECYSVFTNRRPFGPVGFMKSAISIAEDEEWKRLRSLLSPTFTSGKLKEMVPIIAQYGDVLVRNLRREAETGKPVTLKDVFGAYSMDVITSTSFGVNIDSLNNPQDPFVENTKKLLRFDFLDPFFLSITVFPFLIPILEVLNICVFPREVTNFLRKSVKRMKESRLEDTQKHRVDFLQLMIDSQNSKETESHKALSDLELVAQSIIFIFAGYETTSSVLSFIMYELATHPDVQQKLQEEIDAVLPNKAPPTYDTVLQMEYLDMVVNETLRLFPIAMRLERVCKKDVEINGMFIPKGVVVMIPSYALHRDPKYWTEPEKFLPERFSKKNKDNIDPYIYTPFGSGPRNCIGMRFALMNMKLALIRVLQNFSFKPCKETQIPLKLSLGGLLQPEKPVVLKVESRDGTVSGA

Potency, inactive:
C[C@]1(C(=O)NCCN2CCOCC2)C=C[C@@H](Cc2ccccc2)N1C(=O)c1ccccc1, COC(=O)c1ccc(C(/C=C/[C@@H](C)C(=O)NCCc2c[nH]c3ccccc23)NC(=O)OCc2ccccc2)cc1 (some centres not stated), CN(C)c1ccc(CNC(=O)C2(C)C=CCN2C(=O)c2ccccc2)cc1 (configuration not stated), COC(=O)[C@@H]1C[C@H]1[C@@H](NC(=O)c1ccc(Br)cc1)c1ccccc1, CC(C)(C)[Si](OCC[C@@H]1C[C@@]1(C)[C@@H](NP(=O)(c1ccccc1)c1ccccc1)c1ccccc1)(c1ccccc1)c1ccccc1, CN(C)C(=O)[C@]1(C)C[C@H]1[C@H](NC(=O)CNC(=O)[C@@H]1CCCN1C(=O)[C@]1(C)C[C@H]1[C@H](NC(=O)OCc1ccccc1)c1ccccc1)c1ccccc1, CNC(=O)[C@H](C)/C=C/C(NC(=O)OCc1ccccc1)c1ccc(C(=O)OC)cc1 (some centres not stated), CC(=O)N1C2(C=CC1(C)C(=O)NCc1cc(F)cc(C(F)(F)F)c1)CCCCC2 (configuration not stated), COC(=O)N1CC=CC1(C)C(=O)NCc1cc(F)cc(C(F)(F)F)c1 (configuration not stated), CC(=O)N1CC=CC1(CC(C)C)C(=O)NCCc1c[nH]c2ccccc12 (configuration not stated), Cc1cc(CNC(=O)C(C)Cc2ccccc2)nn1C (configuration not stated), CCCCNC(=O)C(c1ccc(OCC(=O)OC)c(C(=O)OC)c1)N(Cc1ccccc1)C(=O)CCCCCN1C(=O)NC(c2ccc(-c3ccccc3)cc2)C(C(=O)OCc2ccccc2)=C1C (configuration not stated), CCCCCCN(C(=O)CCCCCN1C(=O)NC(c2ccc(C(F)(F)F)cc2)C(C(=O)OCc2ccccc2)=C1C)C(C(=O)NCCCC)c1ccc(OCC(=O)OC)c(C(=O)OC)c1 (configuration not stated), COC(=O)c1ccc(C(NC(=O)OCc2ccccc2)/C(=C/[C@@H](C)C(=O)N[C@@H](CO)Cc2ccccc2)c2cccnc2)cc1 (some centres not stated), CCCCCCN(C(=O)CCCCCN1C(=O)NC(c2ccc([N+](=O)[O-])cc2)C(C(=O)OCc2ccccc2)=C1C)C(C(=O)NCCCC)c1ccc(OCC(=O)OC)c(C(=O)OC)c1 (configuration not stated), CCC[C@@H]1C[C@@]1(CCC)[C@@H](NC(=O)c1ccccc1)c1ccc(C(=O)OC)cc1, CC(Cc1ccccc1)C(=O)NCCO (configuration not stated), COC(=O)c1ccc(C(NC(=O)OCc2ccccc2)/C(=C/[C@@H](C)C(=O)NCc2ccc(OC)c(O)c2)c2cccnc2)cc1 (some centres not stated), CC(C)NC(=O)[C@@H]1C[C@H]1[C@@H](NC(=O)OCc1ccccc1)c1ccccc1, COC(=O)c1ccc(C(NC(=O)OCc2ccccc2)/C(I)=C/[C@@H](C)C(=O)NCC2CC2)cc1 (some centres not stated), CCCCCCN(C(=O)CCCCCN1C(=O)NC(c2ccc(C3CCCCC3)cc2)C(C(=O)OCc2ccccc2)=C1C)C(C(=O)NCCCC)c1ccc(OCC(=O)OC)c(C(=O)OC)c1 (configuration not stated), COC(=O)c1ccc(C(NC(=O)OCc2ccccc2)/C(C)=C/[C@@H](C)C(=O)NCCN2CCOCC2)cc1 (some centres not stated), C[C@@H]1C=C[C@](Cc2ccccc2)(C(=O)NCCN2CCOCC2)N1C(=O)c1ccccc1, COC(=O)c1ccc(C(NC(=O)OCc2ccccc2)/C(=C/[C@@H](C)C(=O)NCc2cc(F)cc(F)c2)c2cccnc2)cc1 (some centres not stated), C[C@]1(C(=O)NCCCNc2ncc(C(F)(F)F)cc2Cl)C=C[C@@H](Cc2ccccc2)N1C(=O)c1ccccc1, CC(=O)N1C2(C=CC1(C)C(=O)NCc1ccccn1)CCCCC2 (configuration not stated), CCCCCCN(C(=O)CCCCCN1C(=O)NC(c2ccc(-c3ccccc3)cc2)C(C(=O)OCc2ccccc2)=C1C)C(C(=O)NCCCC)c1ccc(O)c(C(=O)OC)c1 (configuration not stated), CCCCNC(=O)C(c1ccc(OCC(=O)OC)c(C(=O)OC)c1)N(CCc1ccccn1)C(=O)CCCCCN1C(=O)NC(c2ccc(-c3ccccc3)cc2)C(C(=O)OCc2ccccc2)=C1C (configuration not stated), COC(=O)c1ccc(C(/C=C/[C@@H](C)C(=O)NCCN2CCCC2)NC(=O)OCc2ccccc2)cc1 (some centres not stated), COC(=O)c1ccc(C(NC(=O)OCc2ccccc2)/C(=C/[C@@H](C)C(=O)NCc2ccc(C)o2)c2cccnc2)cc1 (some centres not stated), CC(C)CC1(C(=O)NCCN2CCOCC2)C=CCN1C(=O)c1ccccc1 (configuration not stated), C=C(N(C)C)[C@]1(C)C[C@H]1[C@H](NC(=O)CNC(=O)OCc1ccccc1)c1ccccc1
